# In the library only some 0.78% were active in any assay of this set; here they are far more common.
# miR-21 reporter: qHTS Assay for Modulators of miRNAs and/orActivators of miR-21. HeLa miR-21 FLuc reporter, luciferase, 48 h. Potency, µM (top dose mostly 38.3 µM), for inactives: at the top dose activity change, positive = activation, actives largely listed as activators. 340,000 tested, under 10 active. AID 2288, 2010;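 note: % of control where 0% means no effect; miR-21 action dims this reporter so a rising signal means less miR-21 action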
#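 HeLa cells endogenously expressing miR-21, stably carrying CMV-driven firefly luciferase with a downstream miR-21 binding site, 2000 cells/well. Titrations up to approximately 40 uM, 48 hours; luciferase luminescence read.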
# TCR activator: Activators of T cell receptors: qHTS campaign. primary human leukocytes, anti-CD3, IL-2 HTRF, 48 h. Potency, µM (titrated, usually from 9.22 µM), inactives show top-dose activation of IL-2 secretion, actives largely listed as activators. 330,000 tested, under 10 active; note: % of control where 0% means no effect
#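 Primary human leukocytes were stimulated with a-CD3 beads plus compounds for 48 hr without co-stimulation; secreted IL-2 was quantified by HTRF using a-IL-2-K (europium cryptate) and a-IL-2-d2, excited at 320nm with acceptor emission read at 665nm.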
# RXFP1 agonist: qHTS Assay for Agonists of the Relaxin Receptor RXFP1 | HEK293T-RXFP1 cAMP TR-FRET, 30 min; response scale: percent of porcine relaxin response, buffer zero | 370,000 tested, 0.3% active | Relaxin receptor 1 (Homo sapiens), Q9HBX9 | Potency, µM (doses to about 57.5 µM), for inactives: at the highest dose activation, most hits filed as activators | AID 2676, 2010; note: potency is the fitted concentration of half-maximal effect; % is set by controls: 0 for no effect and ±100 for the full control effect; nearly all actives have a fitted effect of over 60% in size
# Target sequence (Q9HBX9 whole entry, looked up): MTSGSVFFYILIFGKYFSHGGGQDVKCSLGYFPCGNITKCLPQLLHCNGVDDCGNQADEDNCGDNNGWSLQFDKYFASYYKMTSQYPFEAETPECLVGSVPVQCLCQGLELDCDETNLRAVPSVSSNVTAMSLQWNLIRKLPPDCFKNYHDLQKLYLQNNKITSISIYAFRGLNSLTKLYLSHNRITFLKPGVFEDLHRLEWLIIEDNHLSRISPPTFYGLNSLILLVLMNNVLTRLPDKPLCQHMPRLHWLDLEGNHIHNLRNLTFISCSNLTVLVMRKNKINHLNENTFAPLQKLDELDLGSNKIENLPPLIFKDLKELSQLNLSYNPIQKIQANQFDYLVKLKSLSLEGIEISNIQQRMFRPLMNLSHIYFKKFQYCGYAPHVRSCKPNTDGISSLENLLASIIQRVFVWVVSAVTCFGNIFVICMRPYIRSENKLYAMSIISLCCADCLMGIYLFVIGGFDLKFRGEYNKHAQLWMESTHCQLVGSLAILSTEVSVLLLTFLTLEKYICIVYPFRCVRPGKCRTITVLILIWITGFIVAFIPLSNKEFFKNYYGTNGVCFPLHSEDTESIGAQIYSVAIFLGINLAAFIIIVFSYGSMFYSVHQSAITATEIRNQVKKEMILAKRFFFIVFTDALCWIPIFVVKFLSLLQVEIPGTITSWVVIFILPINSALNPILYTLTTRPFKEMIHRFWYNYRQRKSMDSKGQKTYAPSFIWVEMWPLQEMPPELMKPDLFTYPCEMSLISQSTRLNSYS
#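 HEK293T cells stably expressing RXFP1 were pretreated with the PDE4 inhibitor Ro 20174, exposed to compounds for 30 min at 37C, lysed, and cAMP was read by TR-FRET. Data normalized to buffer (basal) and 29 nM porcine relaxin (100%).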
# PINK1 modulator: A Quantitative High throughput Screen to Identify Chemical Modulators of PINK1 Expression; PINK1 immunofluorescence, high-content cytometry, 24 h; Potency, µM (titrated, usually from 76.6 µM), for inactives: at the highest dose activation (PINK1 increase), usual class: activators; 410,000 tested, 0.2% active; active = well fitted activation curve with a large enough effect; inconclusive = small, poorly fitted or top-dose-only effect; cell line not stated here; note: potency is the fitted concentration of half-maximal effect; % of control where 0% means no effect; nearly all actives have a fitted effect of over 65% in size
#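 Decision-based qHTS: stable cells, 24 h exposure to five compound concentrations, CCCP as control. Fixed cells stained for PINK1 plus nuclear, mitochondrial and cell markers, cytometer read.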
# IL-2 act: qHTS of IL-2 Activators. IL-2 activation reporter assay, cell-based qHTS; stimulated with anti-CD3/CD4/CD28 beads; in transgenic mouse T cells. activation, % (series mostly up to about 46 µM). 360,000 tested, 0.065% active. AID 652025, 2013; in the data active = activation above about 50%; inconclusive = mostly about 30% to 49%; note: 0% is about no effect
#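 EGFP and DsRed fluorescence is measured by plate cytometry in unstimulated transgenic mouse T cells exposed to compound for 60 minutes, then stimulated 18 hours at 37 degrees C with anti-CD3/anti-CD4 beads plus anti-CD28.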
# RXFP1 antag: qHTS Assay for Antagonists of the Relaxin Receptor RXFP1; Relaxin receptor 1 (Homo sapiens), Q9HBX9; activity change, negative = inhibition, % at 57.5 µM; HEK293-RXFP1, relaxin-stimulated cAMP HTRF, 30 min; stronger effect = lower value; 350,000 tested, 0.59% active;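 active = activity change of -60% or lower, but not beyond a set lower limit; inconclusive = change between -60% and -40%, or beyond the set limit; inactive = change above -40%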; note: % is set by controls: 0 for no effect and ±100 for the full control effect
# Active calls of the source: *; ? = inconclusive; . = not tested or not shown; [ ] = dose if it differs, or a comment. Unless noted, calls come from the whole dose curve; as a rule, active = well fitted curve in the direction sought with a large enough effect; inconclusive = small, poorly fitted or top-dose-only effect, or another doubt; inactive = no such curve, though single readings can be large; an effect the other way counts as inactive or inconclusive.
SMILES,miR-21 reporter,TCR activator,RXFP1 agonist,PINK1 modulator,IL-2 act,RXFP1 antag
CC(=O)OCC1OC(n2cc(F)c(=O)[nH]c2=O)C(OC(C)=O)C1OC(C)=O (stereo not given),.,5%,.,0%,0,7
O=c1[nH]c2ccc([N+](=O)[O-])cc2nc1/C=C(\O)c1ccccc1,-4%,2%,0%,28µM*,1,2
Cc1cc(=O)nc2c3ccccc3n(C(C)C(=O)NCCN3CCOCC3)n12 (stereo not given),5%,-1%,8%,-1%,2,-1
COC(=O)c1ccc(NC(=O)C(=O)NCC(c2cccnc2)N2CCc3ccccc32)cc1 (stereo not given),-15%,.,3%,3%,.,-16
Cc1ccc(C(C(=O)NCC2CCCO2)N(C(=O)c2snc(C(N)=O)c2N)c2ccc(C)c(C)c2)o1 (stereo not given),-1%,2%,2%,-3%,-4,-76*
N#C/C(=C\c1ccc(N2CCCCC2)o1)C(=O)Nc1cccc(Br)c1,-57%,5%[46.1 µM],-3%,6.3µM*,-57,-4
Cc1cccc(N(C)C(=S)Oc2ccc3ccccc3c2)c1,-27%,5%,2%,3%,0,-71*
O=C(N/N=C/c1ccccc1)c1c(O)c2ccccc2[nH]c1=O,-49%,-7%[46.1 µM],-1%,8.9µM*,-4,-1
COC(=O)C1CCCCN1Cc1ccc2c(c1)CN(C(=O)c1cc(C)nc3cc(F)ccc13)CCO2 (stereo not given),.,.,.,-1%,.,.
COc1cc2cc3c(N)c(C(=O)NCc4ccco4)sc3nc2cc1OC,-51%,5%,4%,10%,0,-7
CN1CCN(C2=CC3=CC(=C(C#N)C#N)CCC3CC2)CC1 (stereo not given),7%,8%,0%,?,20,-16
COc1ccc2c(c1)oc(=O)c1ccccc12,-37%,-7%,-2%,3%,-3,2
Cc1oc(-c2ccccc2NC(=O)C2CCC2)nc1CNC(=O)c1c(F)ccc(F)c1F,.,.,.,0%,.,.
Cc1[nH][nH]c(=O)c1C(c1ccc(Cl)cc1)c1c(C)[nH][nH]c1=O,-1%,2%,-2%,1%,-1,-80*
CC(C)S(=O)(=O)c1oc(-c2ccc(F)cc2)nc1S(=O)(=O)c1ccccc1,?,.,0%,-1%,.,-106*
CCN(CC)S(=O)(=O)c1ccc(NC(=O)CSc2cccc[n+]2[O-])cc1,5%,3%,1%,-2%[38.3 µM],-1,8
COc1cccc(CN2CCC(c3nnc(SCC4CCCO4)n3C)CC2)c1O (stereo not given),.,.,.,0%,.,.
Cc1nn(-c2ccccc2)c(C)c1CC(=O)NCC1Cc2cc(-c3cncnc3)ccc2O1 (stereo not given),.,.,.,0%,.,.
O=C(Nc1ncccn1)c1ccc([N+](=O)[O-])o1,2%,3%,18µM*,5%,3,12
COc1ccccc1CC(Cc1nc2ccccc2[nH]1)c1nc2ccccc2[nH]1 (stereo not given),12%,3%,2%,-2%,0,-67*
Cc1ccc(Nc2nc(Cl)nc(NC(C)(C)C)n2)cc1,-59%,.,0%,3%,2,-71*
COc1ccc(C=NNc2ccc([N+](=O)[O-])cn2)cc1,.,1%,.,11µM*,3,-10
O=C(CN1CCOCC1)NNc1c2ccccc2nc2ccccc12,-1%,6%,-5%,0%,0,-62*
CC(C)(C)Cc1c(-c2ccc(F)cc2)nc2ccc(Br)cn12,.,.,.,35µM*,-1,-6
Cc1ccn(CCC(=O)N2CCOc3ccc(C(O)C4CCCCC4)cc3C2)n1 (stereo not given),.,.,.,1%,.,.
SMILES,miR-21 reporter,TCR activator,RXFP1 agonist,PINK1 modulator,IL-2 act,RXFP1 antag
CCn1c(O)c(/C=N/N=C/c2ccc(OC)cc2)c2cc(C3=NNC(=O)CC3)ccc21,-9%,2%,1%,?,215*,-6
O=C1C(F)=CC(COC(c2ccccc2)(c2ccccc2)c2ccccc2)OC1n1cc(F)c(=O)[nH]c1=O (stereo not given),.,-8%,.,-7%,-6,-84*
CC1CCN(S(=O)(=O)c2ccc(NC(=O)CNC3CCCCC3)cc2)CC1,-6%,0%,-3%,3%,0,-104*
Cc1ccc(S(=O)(=O)Oc2cccc(/C=N/Nc3ccc(C(=O)O)cc3)c2)cc1,-70%,3%,0%,1%,0,-62*
CCN(CC)CCOC(=O)c1ccc(NC(=O)/C=C/c2cccs2)cc1,-55%,0%[46.1 µM],2%,0%,1,2
O=C(Nc1nc2c(s1)CN(Cc1ccccc1)CC2)C1CCC1,-45%,-7%,0%,3%,0,-11
Cc1c(C(=O)N(C)Cc2cccc3ncccc23)cnn1-c1nccc(-c2ccccc2F)n1,.,.,.,1%,.,.
O=C(Nc1ccccn1)c1ccc([N+](=O)[O-])o1,6%,0%,3%,2%,0,14
Cc1cc(C)n(-c2ccc(C(=O)N3CCc4c(cnc(C)c4CNC(=O)c4ccccc4F)C3)cc2)n1,.,.,.,2%,.,.
COc1ccccc1CNC(=O)CCCc1nnc2n(C)c(=O)c3sccc3n12,0%,-2%,?,1%,2,14
CS(=O)(=O)c1ccc(C(=O)OCC(=O)NC(=O)NC2CCCCC2)cc1[N+](=O)[O-],.,.,.,-1%,.,.
C=CCc1ccccc1OCc1nc2ccc(C)cc2[nH]1,19%,.,-1%,40µM*,.,-3
CC(=O)N1CCN(c2ccc(O)cc2)CC1,.,.,.,.,.,4
O=C(c1ccccc1)c1cc(Cl)ccc1N1C(=O)C=CC1=O,?,.,0%,7%,0,-63*
Cc1cc(C)cc(OCC(=O)N(Cc2cccs2)c2ccc(Cl)cc2)c1,10%,.,0%,1%,.,.
COc1ccc(-c2cc(-c3ccc(C)cc3)n[nH]2)c(O)c1,-47%,4%,0%,7%,-4,10
COc1ccccc1Cc1c(-c2ccc(OC)c(OC)c2)nc2ccc(Br)cn12,.,.,.,14µM*,0,.
Cc1ccc([N+](=O)[O-])cc1N=Nc1c(-c2ccc([N+](=O)[O-])cc2)[nH]n(C(N)=S)c1=O,?,-4%,0%,2.8µM*,-1,-6
CC(=O)C1=C(c2ccc(Cl)c(Cl)c2)N(C(C)=O)n2cnnc2S1,-6%,.,4%,?,.,-83*

# Screens from PubChem BioAssay.
